Screens as filed in PubChem BioAssay.
This is a sample that favours compounds with a hit; in the whole collection about 7.4% have one here.
Rab9 promoter act: qHTS Assay for Rab9 Promoter Activators | Huh7 Rab9 promoter-luciferase reporter, luminescence, 24 h | Potency, µM (highest dose often 9.22 µM), for inactives: at the top dose activation, negative = inhibition, hits mostly activators | 320,000 compounds, 2.8% hits | AID 485297, 2010; further: % of control where 0% means no effect; nearly all actives have a fitted effect of over 60% in size
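Cells were plated at 1500 per well in reduced-serum medium with 10% FBS and left 2 h. Compound in DMSO was then added for 24 h at 37 °C. Reporter signal was read by luminescence after 10 min with luciferase detection reagent.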
NPC1 prom act: qHTS Assay for NPC1 Promoter Activators. Huh7 NPC1 promoter luciferase reporter, 24 h. Potency, µM (doses to about 9.22 µM), without a hit: at the highest dose activation, actives largely listed as activators. 320,000 compounds, 2.4% hits. AID 485313, 2010; further: % of control where 0% means no effect; nearly all actives have a fitted effect of over 60% in size
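Readout is luciferase luminescence, reflecting NPC1 promoter activation in stably transfected Huh7 cells after 24 h compound exposure at 37 °C in reduced-serum medium with 10% FBS.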
SMN2 splice enh: qHTS Assay for Enhancers of SMN2 Splice Variant Expression; HEK293 SMN2-luciferase splicing reporter, luminescence, 30-36 h; Potency, µM (titrated, usually from 46.1 µM), without a hit: at the highest dose activity change, positive = activation, most hits filed as activators; 210,000 compounds, 2.8% hits; further: % of control where 0% means no effect; nearly all actives have a fitted effect of over 55% in size
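HEK293 cells carry an SMN2 minigene-luciferase reporter in which exon 7 inclusion puts luciferase in frame. Cells were seeded at 2000 cells/well, attached for 10-12 hours, then exposed to compounds for 30-36 hours at 37C before ONE-Glo luminescence.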
KinaseGlo FLuc: Counterscreen for Luciferase (Kinase-Glo TM) Inhibition. Luciferin 4-monooxygenase (Photuris pensylvanica), Q27757. Kinase-Glo luciferase, ATP luminescence, 8 min. Potency, µM (doses to about 38.3 µM), inactives show at the highest dose activity change, negative = inhibition, hits mostly inhibitors. 200,000 compounds, 0.28% hits. AID 1379, 2008; further: on the % scale 0 is the no-effect control and ±100 the full control effect; nearly all actives have a fitted effect of over 60% in size
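Luminescence was the read-out, taken after 8-minute incubation at ambient temperature. Luciferase turned over luciferin with 10 uM ATP in imidazole pH 7.2 buffer containing KCl, MgCl2, Tween 20 and BSA.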
FLuc counter: qHTS profiling assay for firefly luciferase inhibitor/activator using purifed enzyme and Km concentrations of substrates (counterscreen for miR-21 project); purified FLuc, Km substrates, luminescence inhibition; Potency, µM (series often up to 57.5 µM), for the others: at the highest dose activity change, negative = inhibition, hits mostly inhibitors; 360,000 compounds, 6.9% hits; AID 588342, 2011;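 further: plate controls were vehicle for no effect and reference inhibitor for full effect; nearly all actives have a fitted effect of over 55% in size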
Target sequence (P08659 whole entry, looked up): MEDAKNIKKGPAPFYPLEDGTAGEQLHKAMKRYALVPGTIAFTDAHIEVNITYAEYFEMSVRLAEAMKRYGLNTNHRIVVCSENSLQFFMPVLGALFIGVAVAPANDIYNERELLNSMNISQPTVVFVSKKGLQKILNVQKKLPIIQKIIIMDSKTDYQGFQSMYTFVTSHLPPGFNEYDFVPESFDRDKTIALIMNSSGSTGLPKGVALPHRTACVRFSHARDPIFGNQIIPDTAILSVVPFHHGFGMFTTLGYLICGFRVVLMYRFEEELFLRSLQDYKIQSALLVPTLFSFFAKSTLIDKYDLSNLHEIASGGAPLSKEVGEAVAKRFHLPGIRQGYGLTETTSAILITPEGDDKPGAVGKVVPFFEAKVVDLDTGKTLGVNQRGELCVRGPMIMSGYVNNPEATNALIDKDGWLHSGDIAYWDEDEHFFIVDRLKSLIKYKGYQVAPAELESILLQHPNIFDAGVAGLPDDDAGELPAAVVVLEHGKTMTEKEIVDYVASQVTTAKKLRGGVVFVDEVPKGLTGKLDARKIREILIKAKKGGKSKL
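Purified P. pyralis luciferase (10nM final) with 10uM D-luciferin and 10uM ATP (Km levels) in 50mM Tris acetate pH 7.5, 10mM Mg acetate, 0.01% Tween-20, 0.05% BSA; qHTS 6-point titration, ~60 µM downward; luminescence read.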
ELG1 genotox: qHTS screen for small molecules that induce genotoxicity in human embryonic kidney (HEK293T) cells expressing luciferase-tagged ELG1. HEK293T ELG1-luciferase reporter, luminescence, 16 h. Potency, µM (series often up to 46 µM), for inactives: at the highest dose activity change, positive = activation, actives largely listed as activators. 330,000 compounds, 1.3% hits. AID 504466, 2011; further: % of control where 0% means no effect; nearly all actives have a fitted effect of over 60% in size
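Quantitative HTS format in 1536-well plates. HEK293T ELG1-luciferase reporter cells receive test compound and are incubated 16 hr at 37 °C, 5% CO2; ONE-Glo added, 30 min room temperature, then luminescence read.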
Starred values were filed as active, the others as inactive; u = inconclusive; x = not tested or not shown; ! = not active in a repeat; [ ] = dose if it differs, or a comment. The call rests on the fitted dose curve; in most records, active means well fitted curve in the direction sought with a large enough effect; inconclusive means small, poorly fitted or top-dose-only effect, or another doubt; inactive means no such curve, though single readings can be large; an effect the other way counts as inactive or inconclusive. Potency means the concentration at half of the fitted maximal effect.

SMILES	Rab9 promoter act	NPC1 prom act	SMN2 splice enh	KinaseGlo FLuc	FLuc counter	ELG1 genotox
S=C(Nc1ccc(Cl)cc1)c1nc2ccccc2s1	3.5µM*	4µM*	u	2%	6.7µM*	11%
COc1ccc(NS(=O)(=O)c2ccc(NC(=S)NC(=O)/C=C/c3ccccc3)cc2)nn1	0%	-3%	8%	7%	-5%	-1%
Cc1ccc2c(COC(=O)c3c(C)noc3C)cc(=O)oc2c1	5%	-22%	-25%	-1%	u	3%
COc1ccc(C2=Nn3c(nnc3-c3cc(C)[nH]n3)SC2)cc1	-2%	-8%	x	x	-1%	21µM*
O=c1oc2cc(Br)ccc2n1Cc1ccccc1	0%	-47%	x	x	6%	3%
O=S(=O)(c1ccc(N=C2NN=C(c3cc(F)ccc3F)CS2)cc1)N1CCOCC1	-18%	-11%	x	x	-9%	-8%
COc1cccc(NC(=O)c2ccc3nsnc3c2)c1	u	u	x	x	12µM*	u
c1ccc(-c2ccc(-c3cn4c(n3)CCC4)cc2)cc1	u	0.45µM*	27%	-11%	0.85µM*	u
CC(C)ON([C@@H](C(=O)NO)C(C)C)S(=O)(=O)c1ccc(-c2ccccc2)cc1	-35%[46.1 µM]	-15%[46.1 µM]	x	x	x	x
Cc1ccc2nc(SCc3cccc([N+](=O)[O-])c3)nc(C)c2c1	2%	0%	-9%	-1%	-16%	1%
COc1ccc(NC(=O)c2ccccc2NC(=O)CN2CCCCCC2)cc1	-5%	-3%	x	x	-5%	-3%
NC1=Nc2cccc3cccc1c23	-2%	3%	2%	2%	-8%	-3%
COc1ccccc1NC(=O)Nc1nc(CC(=O)Nc2ccc(N(C)C)cc2)cs1	-2%	0%	x	x	21µM*	u
Cc1cc(N2CCN(C)CC2)n2nc(-c3ccc(Cl)cc3)nc2n1	-6%	0%	-11%[9.22 µM]	0%[7.66 µM]	-18%	5%
O=C1c2c(O)ccc(O)c2C(=O)c2c(NCCNCCO)ccc(NCCNCCO)c21	-44%[46.1 µM]	-35%[46.1 µM]	-94%	13µM*!	19µM*	-59%
Cc1ccc(C(=O)COC(=O)c2cccc(NC(=O)c3ccc([N+](=O)[O-])cc3[N+](=O)[O-])c2)cc1	1.4µM*	0.4µM*	u	-8%	0.11µM*	u
CN(C)Cc1ccccc1-c1cc(NC2CC2)ncn1	x	x	-8%	-3%	x	x
Cc1ccc(NC(=O)c2ccc(Cn3cc([N+](=O)[O-])cn3)cc2)c(C)c1	-3%	-1%	-18%	2%	-1%	-5%
Cc1ccc(C)c(N2CCN(S(=O)(=O)c3ccc4[nH]c5c(c4c3)CCCCC5)CC2)c1	x	x	x	x	-5%	x
O=C(Nc1ccccc1Cl)c1cc2ccccc2o/c1=N\O	2.5µM*	3.2µM*	x	x	2.1µM*	16µM*
O=C(NC(Cc1c[nH]c2ccccc12)C(=O)O)c1ccccc1 (stereo not drawn)	1%	-3%	u	7%	3%	5%
Cc1ccc2c(c1)c1c3n2CCN(C(=O)c2cccc(C(F)(F)F)c2)C3CCC1 (stereo not drawn)	x	x	-17%	x	-5%	x
COc1ccc(-c2ccc(C(=O)O)o2)c([N+](=O)[O-])c1	-2%	-4%	13%	3%	-20%	-3%
COc1ccc(/C=C/c2nc(-c3ccccc3O)n[nH]2)cc1	3.5µM*	3.5µM*	4µM*	u	3.8µM*	u
Cc1noc(C)c1COc1ccccc1C(=O)N1CCN(S(=O)(=O)c2ccccc2F)CC1	-5%	1%	x	x	4%	23µM*
SMILES	Rab9 promoter act	NPC1 prom act	SMN2 splice enh	KinaseGlo FLuc	FLuc counter	ELG1 genotox
COC(=O)c1cn[nH]c1NC(=S)Nc1ccc(C)cc1Cl	0.56µM*	0.4µM*	16%	9%	0.38µM*	0.58µM*
O=C(O/N=C/c1ccc2c(c1)OCO2)c1ccccc1Cl	5%	5%	3%	11µM*	0.95µM*	2%
COc1ccc(-n2cnc3sccc3c2=O)cc1	9%	-4%	x	x	3%	2%
COc1cccc(C(=O)Nc2nnc(-c3cccs3)s2)c1	3.2µM*	u	5.6µM*	-4%	1.9µM*	0.82µM*
COc1cc(NC(=O)c2ccc3c(c2)OCCO3)ccc1NC(=O)c1ccccc1Cl	-1%	10%	x	x	-2%	12%
Cc1cccc(NC(=S)N/N=C/c2cccc(O)c2)c1C	-31%	-26%	x	x	u	-4%
Cc1ccc(C(=O)Nc2ccc(F)cc2)o1	26%	23%	9%	-7%	u	13%
COc1cc(/C=C(\C#N)C(=O)NCC2CCCO2)ccc1O (stereo not drawn)	-3%	-2%	11%	-1%	-4%	5%
O=C(/C=C/Nc1ccc(F)cc1)c1ccc(Br)cc1	1.4µM*	2µM*	13µM*	-10%	2.1µM*	u
O=C(NNC(=S)Nc1ccccc1)c1cc(-c2cccnc2)nc2ccccc12	16%	-1%	22%	1%	13µM*	-3%
O=C(O)c1ccc2oc(SCC(=O)N3CCCCC3)nc2c1	2.5µM*	3.5µM*	13µM*	-2%	17µM*	u
Cc1ccn2c(Nc3ccccc3C)c(-c3ccncc3)nc2c1	-10%	-3%	18µM*	-3%	u	2%
CCN(CC(=O)Nc1ccc(NC(C)=O)cc1)C(=O)CCCc1c[nH]c2ccccc12	2%	-1%	x	x	-19%	-2%
O=c1cc(-c2ccc(O)cc2)oc2cc(O)ccc12	x	x	u	-17%	x	x
CC1=NN(c2ccc(Br)cc2)C(=O)/C1=C/c1ccc(-c2ccccc2C(=O)O)o1	-1%	-1%	x	x	27µM*	-3%
O=C(Nc1c2c(nn1-c1ccc(Cl)cc1)CS(=O)(=O)C2)c1cccc(Cl)c1	x	x	x	x	-16%	x
Cc1nc(Cc2nnc(SC(C)C(=O)Nc3cccc(C#N)c3)o2)cs1 (stereo not drawn)	-3%	1%	x	x	-1%	0%
CC(C)c1ccc(-c2nn(-c3ccccc3)cc2C(=O)NCC2CCCO2)cc1 (stereo not drawn)	-11%	2%	x	x	-12%	-9%
Cc1nc(NC(=O)C(C)Oc2cccc(Cl)c2)sc1C(=O)N(C)C (stereo not drawn)	-5%	-4%	6%	2%	-19%	0%
CCOC(=O)C1C(=O)C=C(Nc2ccccc2F)CC1c1ccccc1 (stereo not drawn)	u	u	u	3%	17µM*	12%
CC(C)(C)c1ccc(-c2nnc(SCCN3C(=O)c4ccccc4C3=O)o2)cc1	-2%	0%	9%	1%	15µM*	-3%
